Some test systems named below: SK-MEL-2 melanoma; EKVX NSCLC; SN12C renal; UO-31 renal; TK-10 renal; ACHN renal; CAKI-1 renal; A498 renal; CCRF-CEM leukemia; MOLT-4 leukemia.
Holding throughout (test): NCI-60 one-dose screen, 48 h (100 = growth as untreated, 0 = no growth, -100 = all killed)
Common to all, as to details: 10 µM unless noted

About 83,000 compounds went through this panel and 20% of them were active in at least one assay; those are over-represented in the sample as a whole.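 Results are percent growth after 48 hours of single-concentration exposure. 100 means growth as in untreated cells, lower positive values show inhibition; negative values down to -100 show cell death.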 A number with no mark means an inactive call. Active and inactive are the calls of the source. How the source made its calls: active means growth percent below 10; inactive means the rest.

With `CC(=O)c1c(C)nc2ccccc2c1/C=C/c1ccc(F)cc1`, the growth is 93.3% in the assay with SK-MEL-2 melanoma; 75.5% in the assay with EKVX NSCLC; 93.3% in the assay on SN12C renal; 67.6% with UO-31 renal; 91.8% in the assay with TK-10 renal; 85.4% with ACHN renal. The growth in the assay with CAKI-1 renal is 75.7%; with A498 renal, 84.6%; in the assay on CCRF-CEM leukemia it was 82%; in the assay on MOLT-4 leukemia it was 84.1%.

`C=C(C)[C@@H]1CC[C@]2(C(=O)N3CCOCC3)CC[C@]3(C)[C@H](CC[C@@H]4[C@@]5(C)C/C(=C/c6ccncc6)C(=O)C(C)(C)[C@@H]5CC[C@]43C)[C@@H]12`: the growth was 72.2% in the assay with SK-MEL-2 melanoma; 60.8% in the assay with EKVX NSCLC; 62.6% in the assay with SN12C renal; 52.6% in the assay on UO-31 renal; 91% in the assay with TK-10 renal; 58.4% in the assay with ACHN renal. Moreover, the growth in the assay with CAKI-1 renal is 56.8%; in the assay on A498 renal, 68.9%; in the assay on CCRF-CEM leukemia it was 31.7%; with MOLT-4 leukemia, 30.3%.

For `CCOC(=O)NC(C)C`, the growth in the assay on SK-MEL-2 melanoma is 114%; in the assay with EKVX NSCLC, 105%; in the assay on SN12C renal, 100%; in the assay with UO-31 renal, 81.5%; with TK-10 renal, 115%; in the assay on ACHN renal, 100%. The growth in the assay on CAKI-1 renal was 98.2%; in the assay with A498 renal, 117%; with CCRF-CEM leukemia, 110%; in the assay with MOLT-4 leukemia, 82.9%.

Regarding `CCCCCCCCCCCCCCCCOCCCOP(=O)(O)C1CCCN(O)C1=O` (stereo not given), the growth in the assay with SK-MEL-2 melanoma was 36%; in the assay with EKVX NSCLC, 33.9%; in the assay with SN12C renal it was 16.3%; in the assay on UO-31 renal it was 5.07% (active); with TK-10 renal it was 33.1%; in the assay with ACHN renal, 10.5%. Moreover, the growth in the assay with CAKI-1 renal is 16.6%; in the assay with A498 renal it was 1.39% (active); in the assay with CCRF-CEM leukemia it was 5.85% (active); in the assay on MOLT-4 leukemia, 7.18% (active).

Turning to `Cc1c2cnccc2c(C)c2c1c1cc(C#N)ccc1n2C`, the growth in the assay on SK-MEL-2 melanoma was -75.4% (active); in the assay with EKVX NSCLC it was -3.54% (active); with SN12C renal, -5.29% (active); with UO-31 renal, -4.29% (active); in the assay with TK-10 renal it was -13% (active); with ACHN renal, -2.32% (active). Moreover, the growth in the assay with CAKI-1 renal is 6.63% (active); in the assay on A498 renal it was -65.6% (active); in the assay on CCRF-CEM leukemia, -16.8% (active); in the assay on MOLT-4 leukemia, -11.2% (active).

As to `C=C(CBr)[C@@H]1CC[C@]2(C(=O)O)CC[C@]3(C)[C@H](CC[C@@H]4[C@@]5(C)CCC(=O)C(C)(C)[C@@H]5CC[C@]43C)[C@@H]12`, the growth is 79.7% in the assay with SK-MEL-2 melanoma; 86.5% in the assay with EKVX NSCLC; 72.5% in the assay with SN12C renal; 56.2% in the assay with UO-31 renal; 112% with TK-10 renal; 81.4% in the assay with ACHN renal. Moreover, the growth in the assay on CAKI-1 renal is 82%; with A498 renal, 110%; in the assay on CCRF-CEM leukemia it was 50.3%; in the assay on MOLT-4 leukemia it was 54.4%.

Turning to `COc1ccc(C/C(C)=C(/c2ccc(OCCN(C)C)cc2)c2ccc(OC(=O)NCc3ccccc3)cc2)cc1`, the growth in the assay with SK-MEL-2 melanoma is 90.5%; in the assay on EKVX NSCLC it was 72.2%; in the assay on SN12C renal, 74.2%; with UO-31 renal it was 46.4%; in the assay on TK-10 renal, 78.5%; with ACHN renal, 90.9%. Also, the growth was 67.1% with CAKI-1 renal, 85.7% in the assay with A498 renal, 47.2% in the assay on CCRF-CEM leukemia and 37.3% in the assay on MOLT-4 leukemia.

As to `COc1ccc(CNc2c3ccccc3nc3ccccc23)cc1`, the growth was 60.1% with SK-MEL-2 melanoma; 49.7% with EKVX NSCLC; 32.2% in the assay on SN12C renal; 22.1% in the assay with UO-31 renal; 49.5% with TK-10 renal; 18.8% with ACHN renal. In addition, the growth in the assay with CAKI-1 renal is 29.3%; with A498 renal, 10%; in the assay with CCRF-CEM leukemia, 39%; with MOLT-4 leukemia, 9.38% (active).

For `CCC1=C[C@@H]2C[C@]3(C(=O)OC)c4[nH]c5ccccc5c4CC[N@+](CC(=O)Nc4cc5c(cc4OC)N(C)[C@H]4[C@@](O)(C(=O)OC)[C@H](OC(C)=O)[C@]6(CC)C=CCN7CC[C@]54[C@@H]76)(C2)[C@H]13`, the growth in the assay on SK-MEL-2 melanoma was 105%; in the assay on EKVX NSCLC, 105%; in the assay with SN12C renal it was 105%; in the assay with UO-31 renal it was 84.4%; in the assay with TK-10 renal, 98.6%; in the assay with ACHN renal, 106%. Moreover, the growth was 93.2% with CAKI-1 renal, 121% in the assay on A498 renal, 80.6% in the assay with CCRF-CEM leukemia and 108% in the assay on MOLT-4 leukemia.

For the compound `Nc1c(C(=O)Nc2ccncc2)sc2nc3c(cc12)C(O)CCC3` (stereo not given), the growth with SK-MEL-2 melanoma is 97.4%; in the assay on EKVX NSCLC, 99.9%; with SN12C renal, 96.3%; in the assay on UO-31 renal, 81.8%; in the assay with TK-10 renal it was 91%; in the assay with ACHN renal, 96.4%. Moreover, the growth in the assay with CAKI-1 renal was 99.6%; in the assay on A498 renal it was 112%; in the assay with CCRF-CEM leukemia it was 94.6%; with MOLT-4 leukemia, 98%.

Regarding `COC12C=C/C(=C(/C(=O)OCc3ccncc3)C(=O)CCCCCCCCC3(OC)C=C/C(=C(/C(=O)OCc4ccncc4)C(=O)CCCCCCCC1)O3)O2`, the growth in the assay with SK-MEL-2 melanoma was -1.63% (active); with EKVX NSCLC, -22.1% (active); in the assay with SN12C renal, -30.6% (active); with UO-31 renal, -70.9% (active); in the assay on TK-10 renal, -45% (active); in the assay on ACHN renal, -64% (active). Also, the growth in the assay on CAKI-1 renal is -48.6% (active); in the assay on A498 renal, -87.6% (active); with CCRF-CEM leukemia, -14.8% (active); with MOLT-4 leukemia it was -1.82% (active).

For the compound `C=CCn1c(SCC(=O)Nc2ccc(C(=O)/C=C/c3ccc(Cl)cc3)cc2)nnc1-c1ccc(Br)cc1`, the growth in the assay with SK-MEL-2 melanoma is 76.4%; in the assay on EKVX NSCLC it was 101%; in the assay with SN12C renal, 80.3%; in the assay with UO-31 renal, 67.9%; in the assay on TK-10 renal, 83.3%; in the assay with ACHN renal it was 78.3%. Also, the growth is 74.5% with CAKI-1 renal, 74.6% in the assay on A498 renal, 79.7% in the assay with CCRF-CEM leukemia and 63.1% with MOLT-4 leukemia.

As for `CS(=O)(=O)Nc1cc(-c2ccc3ncnc(Nc4ccc5c(cnn5Cc5ccc(F)cc5)c4)c3c2)cnc1Cl`, the growth is 3.86% (active) with SK-MEL-2 melanoma; 62.5% in the assay on EKVX NSCLC; 35.6% in the assay with SN12C renal; 46.5% in the assay with UO-31 renal; 38.3% with TK-10 renal; 70.6% in the assay with ACHN renal. Besides, the growth in the assay with CAKI-1 renal was 25.7%; with A498 renal, -23.2% (active); in the assay on CCRF-CEM leukemia, 31.2%; in the assay on MOLT-4 leukemia, 21.2%.

These data come from PubChem BioAssay (NCI).
